Measurements published in PubChem BioAssay (NCI).
About 79,000 compounds went through this panel and 15% of them were active in at least one assay; those are over-represented in the sample as a whole. Unmarked numbers belong to inactive results. Active and inactive are the calls of the source. No stated cut-off is given here; in the data, active means growth inhibition above about 70%; inactive means the rest.

What was measured:
[1] = NCI Yeast Anticancer Drug Screen. Data for the wt1 strain (AID 149);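 further: 0% = growth of vehicle-treated wt1 cultures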; settings: S. cerevisiae wt1 strain (SPY 50644) growth inhibition, hits give high values
Method in brief: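 Compounds are added to wt1 yeast cultures. Growth is then measured. Inhibition is expressed relative to vehicle-treated controls.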

[2] = NCI Yeast Anticancer Drug Screen. Data for the rad50EPP+ strain (AID 151);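 further: 0% = growth of vehicle-treated control cultures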; settings: S. cerevisiae rad50 mutant strain, hits give high values
Method in brief: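 Growth inhibition read against vehicle controls in rad50EPP+ yeast, a strain altered in DNA damage repair, after compound exposure.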

[3] = NCI Yeast Anticancer Drug Screen. Data for the mgt1 strain (AID 153); settings: S. cerevisiae mgt1 mutant growth inhibition, hits give high values
Method in brief: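 mgt1 yeast grown with test compound; read-out is growth inhibition versus vehicle-treated cultures.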

[4] = NCI Yeast Anticancer Drug Screen. Data for the rad50 strain (AID 155);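 further: 0% = growth of vehicle-only cultures of the same strain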; settings: S. cerevisiae rad50 strain growth inhibition, hits give high values
Method in brief: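 Inhibition values express reduced yeast growth in compound-treated cultures relative to vehicle-treated controls.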

[5] = NCI Yeast Anticancer Drug Screen. Data for the mec2-1 strain (AID 157); settings: S. cerevisiae mec2-1 strain, hits give high values
Method in brief: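 Yeast mec2-1 mutant treated with compound. Readout: growth inhibition vs vehicle controls.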

[6] = NCI Yeast Anticancer Drug Screen. Data for the rad14 strain (AID 159);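 further: 0% = growth of vehicle-treated control cultures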; settings: S. cerevisiae rad14 strain growth inhibition, hits give high values
Method in brief: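 A mutant yeast strain defective in DNA damage repair is treated with compound; inhibition of its growth is scored against untreated, vehicle-exposed cultures.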

[7] = NCI Yeast Anticancer Drug Screen. Data for the sgs1 mgt1 strain (AID 161);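 further: 0% = growth of cultures given vehicle only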; settings: S. cerevisiae sgs1 mgt1 strain, hits give high values
Method in brief: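 Mutant yeast exposed to compound; growth scored against vehicle-only wells.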

[8] = NCI Yeast Anticancer Drug Screen. Data for the CLN2oe strain (AID 163);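 further: 0% = growth of vehicle-only control cultures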; settings: S. cerevisiae CLN2oe strain, hits give high values
Method in brief: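 Read-out: yeast growth inhibition, expressed relative to vehicle-only controls. The strain bears an engineered cell-cycle alteration.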

[9] = NCI Yeast Anticancer Drug Screen. Data for the cln2 rad14 strain (AID 165);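 further: 0% = growth equal to vehicle treated cultures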; settings: S. cerevisiae cln2 rad14 strain, hits give high values
Method in brief: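 cln2 rad14 yeast strain; compound exposure; growth inhibition read vs vehicle controls.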

[10] = NCI Yeast Anticancer Drug Screen. Data for the bub3 strain (AID 167); settings: S. cerevisiae bub3 mutant strain, hits give high values
Method in brief: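 Steps: expose the mutant yeast strain to compound; grow alongside vehicle-treated cultures; measure growth; express inhibition against the vehicle cultures.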

[11] = NCI Yeast Anticancer Drug Screen. Data for the wt2 strain (AID 169);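 further: 0% = growth of vehicle-treated yeast cultures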; settings: S. cerevisiae wt2 strain growth inhibition, hits give high values
Method in brief: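 Read-out: growth inhibition versus vehicle-treated control cultures after compound exposure of the yeast strain.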

[12] = NCI Yeast Anticancer Drug Screen. Data for the mlh1 strain (AID 171);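 further: 0% = growth of vehicle-treated control cultures of the same strain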; settings: S. cerevisiae mlh1 strain growth inhibition, hits give high values
Method in brief: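 Read-out: growth inhibition versus vehicle controls. Strain: engineered yeast with a defined DNA repair or cell cycle defect, compound-treated.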

[13] = NCI Yeast Anticancer Drug Screen. Data for the mlh1 rad18 strain (AID 175); settings: S. cerevisiae mlh1 rad18 strain growth inhibition, hits give high values
Method in brief: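 Yeast w/ defined DNA-repair lesions; compound exposure; growth vs vehicle controls → % inhibition.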

[14] = NCI Yeast Anticancer Drug Screen. Data for the rad18 strain (AID 177); settings: S. cerevisiae rad18 mutant growth inhibition, hits give high values
Method in brief: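 Readout: growth inhibition vs vehicle controls. Cells: genetically altered yeast strain, DNA repair defect.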

[15] = NCI Yeast Anticancer Drug Screen. Data for the sgs1 strain (AID 173);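 further: 0% = growth of vehicle-only control cultures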; settings: S. cerevisiae sgs1 mutant, hits give high values
Method in brief: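 Read-out: yeast growth inhibition relative to vehicle controls, following compound exposure of a strain with a defined DNA repair/cell cycle alteration.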

[16] = at 5.0 µM (retest, dose inferred, filed as 0.5)
[17] = at 50.0 µM (retest, dose inferred, filed as 5.0)

CNC(=O)OCc1c(COC(=O)NC)c(C)n(-c2ccc(Cl)c(Cl)c2)c1C
growth inhibition ([1]; at 1.2 µM): -51% | growth inhibition ([1]; at 3.7 µM): -53% | growth inhibition ([1]; at 11.0 µM): -54% | growth inhibition ([1]; at 33.0 µM): 97% (active) | growth inhibition ([1]; at 100.0 µM): 99% (active) | growth inhibition ([2]; at 1.2 µM): -23% | growth inhibition ([2]; at 3.7 µM): -19% | growth inhibition ([2]; at 11.0 µM): -25% | growth inhibition ([2]; at 33.0 µM): -18% | growth inhibition ([2]; at 100.0 µM): 65% | growth inhibition ([3]; at 1.2 µM): -35% | growth inhibition ([3]; at 3.7 µM): -40% | growth inhibition ([3]; at 11.0 µM): -14% | growth inhibition ([3]; at 33.0 µM): 98% (active) | growth inhibition ([3]; at 100.0 µM): 99% (active) | growth inhibition ([4]; at 1.2 µM): -37% | growth inhibition ([4]; at 3.7 µM): -34% | growth inhibition [4, 16]: 25% | growth inhibition ([4]; at 11.0 µM): -16% | growth inhibition ([4]; at 33.0 µM): 97% (active) | growth inhibition [4, 17]: 97% (active) | growth inhibition ([4]; at 50.0 µM): 89.6% (active) | growth inhibition ([4]; at 100.0 µM): 97% (active) | growth inhibition ([5]; at 1.2 µM): -27% | growth inhibition ([5]; at 3.7 µM): -22% | growth inhibition [5, 16]: 23% | growth inhibition ([5]; at 11.0 µM): -26% | growth inhibition ([5]; at 33.0 µM): 98% (active) | growth inhibition [5, 17]: 98% (active) | growth inhibition ([5]; at 50.0 µM): 90.8% (active) | growth inhibition ([5]; at 100.0 µM): 99% (active) | growth inhibition ([6]; at 1.2 µM): -38% | growth inhibition ([6]; at 3.7 µM): -16% | growth inhibition ([6]; at 11.0 µM): 25% | growth inhibition ([6]; at 33.0 µM): 98% (active) | growth inhibition ([6]; at 100.0 µM): 98% (active) | growth inhibition [7, 16]: 5% | growth inhibition [7, 17]: 23% | growth inhibition ([7]; at 50.0 µM): 89.5% (active) | growth inhibition ([8]; at 1.2 µM): -30% | growth inhibition ([8]; at 3.7 µM): -4% | growth inhibition ([8]; at 11.0 µM): -1% | growth inhibition ([8]; at 33.0 µM): 46% | growth inhibition ([8]; at 100.0 µM): 94% (active) | growth inhibition [9, 16]: 7% | growth inhibition [9, 17]: -10% | growth inhibition ([9]; at 50.0 µM): 84.5% (active) | growth inhibition ([10]; at 1.2 µM): -31% | growth inhibition ([10]; at 3.7 µM): -36% | growth inhibition [10, 16]: 8% | growth inhibition ([10]; at 11.0 µM): -21% | growth inhibition ([10]; at 33.0 µM): 97% (active) | growth inhibition [10, 17]: 9% | growth inhibition ([10]; at 50.0 µM): 87% (active) | growth inhibition ([10]; at 100.0 µM): 98% (active) | growth inhibition ([11]; at 1.2 µM): -48% | growth inhibition ([11]; at 3.7 µM): -37% | growth inhibition ([11]; at 11.0 µM): -58% | growth inhibition ([11]; at 33.0 µM): 91% (active) | growth inhibition ([11]; at 100.0 µM): 97% (active) | growth inhibition ([12]; at 1.2 µM): -26% | growth inhibition ([12]; at 3.7 µM): -10% | growth inhibition ([12]; at 11.0 µM): 10% | growth inhibition ([12]; at 33.0 µM): 97% (active) | growth inhibition ([12]; at 100.0 µM): 97% (active) | growth inhibition [13, 16]: 39% | growth inhibition [13, 17]: 98% (active) | growth inhibition ([13]; at 50.0 µM): 92.3% (active) | growth inhibition ([14]; at 1.2 µM): -32% | growth inhibition ([14]; at 3.7 µM): -33% | growth inhibition ([14]; at 11.0 µM): 1% | growth inhibition ([14]; at 33.0 µM): 97% (active) | growth inhibition ([14]; at 100.0 µM): 98% (active)

COc1ccc(/C=C2\CCc3ccccc3C2=O)cc1OC
growth inhibition ([1]; at 1.2 µM): -13% | growth inhibition ([1]; at 3.7 µM): -2% | growth inhibition ([1]; at 11.0 µM): -11% | growth inhibition ([1]; at 33.0 µM): 24% | growth inhibition ([1]; at 100.0 µM): 88% (active) | growth inhibition ([2]; at 1.2 µM): -24% | growth inhibition ([2]; at 3.7 µM): -26% | growth inhibition ([2]; at 11.0 µM): 1% | growth inhibition ([2]; at 33.0 µM): 32% | growth inhibition ([2]; at 100.0 µM): 40% | growth inhibition ([3]; at 1.2 µM): 2% | growth inhibition ([3]; at 3.7 µM): 5% | growth inhibition ([3]; at 11.0 µM): 21% | growth inhibition ([3]; at 33.0 µM): 67% | growth inhibition ([3]; at 100.0 µM): 89% (active) | growth inhibition ([4]; at 1.2 µM): 3% | growth inhibition ([4]; at 3.7 µM): -2% | growth inhibition [4, 16]: 36% | growth inhibition ([4]; at 11.0 µM): -1% | growth inhibition ([4]; at 33.0 µM): 22% | growth inhibition [4, 17]: 51% | growth inhibition ([4]; at 50.0 µM): 83.3% (active) | growth inhibition ([4]; at 100.0 µM): 82% (active) | growth inhibition ([5]; at 1.2 µM): -36% | growth inhibition ([5]; at 3.7 µM): -8% | growth inhibition [5, 16]: -11% | growth inhibition ([5]; at 11.0 µM): -22% | growth inhibition ([5]; at 33.0 µM): 24% | growth inhibition [5, 17]: 66% | growth inhibition ([5]; at 50.0 µM): 60.3% | growth inhibition ([5]; at 100.0 µM): 90% (active) | growth inhibition ([6]; at 1.2 µM): -16% | growth inhibition ([6]; at 3.7 µM): -13% | growth inhibition ([6]; at 11.0 µM): -20% | growth inhibition ([6]; at 33.0 µM): 19% | growth inhibition ([6]; at 100.0 µM): 80% (active) | growth inhibition [7, 16]: 37% | growth inhibition [7, 17]: 68% | growth inhibition ([7]; at 50.0 µM): 84.8% (active) | growth inhibition ([8]; at 1.2 µM): 21% | growth inhibition ([8]; at 3.7 µM): 22% | growth inhibition ([8]; at 11.0 µM): 29% | growth inhibition ([8]; at 33.0 µM): 37% | growth inhibition ([8]; at 100.0 µM): 92% (active) | growth inhibition ([10]; at 1.2 µM): 24% | growth inhibition ([10]; at 3.7 µM): 29% | growth inhibition [10, 16]: 25% | growth inhibition ([10]; at 11.0 µM): 51% | growth inhibition ([10]; at 33.0 µM): 76% (active) | growth inhibition [10, 17]: 95% (active) | growth inhibition ([10]; at 50.0 µM): 87.6% (active) | growth inhibition ([10]; at 100.0 µM): 94% (active) | growth inhibition ([11]; at 1.2 µM): -38% | growth inhibition ([11]; at 3.7 µM): -25% | growth inhibition ([11]; at 11.0 µM): -28% | growth inhibition ([11]; at 33.0 µM): 53% | growth inhibition ([11]; at 100.0 µM): 91% (active) | growth inhibition ([12]; at 1.2 µM): 20% | growth inhibition ([12]; at 3.7 µM): 29% | growth inhibition ([12]; at 11.0 µM): 26% | growth inhibition ([12]; at 33.0 µM): 79% (active) | growth inhibition ([12]; at 100.0 µM): 91% (active) | growth inhibition ([15]; at 1.2 µM): -6% | growth inhibition ([15]; at 3.7 µM): -26% | growth inhibition ([15]; at 11.0 µM): -12% | growth inhibition ([15]; at 33.0 µM): 35% | growth inhibition ([15]; at 100.0 µM): 93% (active) | growth inhibition [13, 16]: 10% | growth inhibition [13, 17]: 91% (active) | growth inhibition ([13]; at 50.0 µM): 63.5% | growth inhibition ([14]; at 1.2 µM): -20% | growth inhibition ([14]; at 3.7 µM): -10% | growth inhibition ([14]; at 11.0 µM): -18% | growth inhibition ([14]; at 33.0 µM): 19% | growth inhibition ([14]; at 100.0 µM): 88% (active)
